A selection: hits, their analogues and other compounds. The true share with any hit is near 10%.
JMJD2A Tudor inh = qHTS Assay for Inhibitors of JMJD2A-Tudor Domain | AID 504339, 2011 | 4.4% of 390,000 active | Lysine-specific demethylase 4A (Homo sapiens), O75164 | AlphaScreen JMJD2A-Tudor / H3K4me3 peptide binding | Potency, µM (top dose mostly 114 µM), hits mostly inhibitors; also: nearly all actives have a fitted effect of over 50% in size
HP1b binding inh = HTS for Inhibitors of HP1-beta Chromodomain Interactions with Methylated Histone Tails | AlphaScreen HP1-beta / biotin-H3K9me3 peptide binding | Potency, µM (series often up to 114 µM), usual class: inhibitors | AID 540317, 2011 | 0.56% of 390,000 active; also: nearly all actives have a fitted effect of over 70% in size
Target sequence (P83916 whole entry, looked up): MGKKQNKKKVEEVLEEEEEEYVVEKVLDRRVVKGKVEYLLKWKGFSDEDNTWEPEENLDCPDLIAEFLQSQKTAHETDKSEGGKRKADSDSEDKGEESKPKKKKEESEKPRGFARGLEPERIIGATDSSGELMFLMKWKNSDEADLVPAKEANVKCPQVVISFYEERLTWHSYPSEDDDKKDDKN
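HP1-beta protein (50 nM final) preincubated 30 min at room temperature with biotinylated H3(1-18)K9me3 peptide (50 nM) in PBS pH 7.4, 0.01% Tween-20, then compound added for 30 min. AlphaScreen streptavidin donor/nickel chelate acceptor beads (10 ug/mL final), 30 min dark, luminescence read.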
L3MBTL1 inh = qHTS Assay for the Inhibitors of L3MBTL1. Lethal(3)malignant brain tumor-like protein 1 (Homo sapiens), Q9Y468. AlphaScreen L3MBTL1–H3K9me1 peptide binding. Potency, µM (top dose mostly 57.1 µM), hits mostly inhibitors. 0.66% of 230,000 active. AID 485360, 2010; also: nearly all actives have a fitted effect of over 60% in size
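L3MBTL1 50 nM + b-AHA-H3(1-15)K9me1 75 nM, 30 min RT; compound added, 30 min RT; streptavidin donor/Ni-chelate acceptor beads 10 ug/mL each final, 30 min RT dark; AlphaScreen read.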
GLS inh = qHTS for Inhibitors of Glutaminase (GLS); Glutaminase kidney isoform, mitochondrial (Homo sapiens), O94925; GLS enzymatic activity, qHTS titration; Potency, µM (titrated, usually from 45.5 µM), actives largely listed as inhibitors; 0.21% of 410,000 active; AID 624170, 2012
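Read-out is an Amplex red fluorescence increase coupled through glutamate oxidase and HRP, measured before and after 30 min room-temperature incubation. hKGA is in 45 mM KH2PO4 (pH 8.2) with 0.02% Tween-20; glutamine added as 1mM solution.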
BAZ2B block = qHTS Assay for Inhibitors of BAZ2B. AlphaScreen BAZ2B-H3K14Ac peptide displacement. Potency, µM (top dose mostly 114 µM), actives largely listed as inhibitors. 4.4% of 360,000 active. AID 504333, 2011; also: nearly all actives have a fitted effect of over 60% in size
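AlphaScreen displacement of biotin-H3(5-23)K14Ac peptide (50 nM final) from BAZ2B (50 nM final) in PBS pH 7.4, 0.01% Tween-20; complex preformed 30 min RT, then compounds (top 110 uM) 30 min RT, beads 20 min dark.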
G9a inh = qHTS Assay for Inhibitors of Histone Lysine Methyltransferase G9a | Histone-lysine N-methyltransferase EHMT2 (Homo sapiens), Q96KQ7 | 8.8% of 350,000 active | Potency, µM (doses to about 102 µM), hits mostly inhibitors | G9a H3K9 monomethylation, AlphaScreen, 2 h; also: nearly all actives have a fitted effect of over 75% in size
Target sequence (Q96KQ7 913-1193 limits assumed): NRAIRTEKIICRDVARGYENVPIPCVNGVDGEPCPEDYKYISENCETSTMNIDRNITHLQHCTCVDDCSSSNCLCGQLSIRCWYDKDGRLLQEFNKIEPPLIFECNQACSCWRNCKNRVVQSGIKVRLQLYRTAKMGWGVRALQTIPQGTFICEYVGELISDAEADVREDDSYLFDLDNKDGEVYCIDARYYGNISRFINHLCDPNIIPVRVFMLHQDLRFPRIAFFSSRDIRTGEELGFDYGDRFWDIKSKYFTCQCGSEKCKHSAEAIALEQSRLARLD
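Readings reflect AlphaScreen signal from monomethyl-H3K9 antibody detection. HMT at 20 nM; substrate b-H3K9 500 nM; cofactor SAM 20 uM; 2 h RT reaction; compounds tested as titrations in qHTS with 15 min preincubation.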
Numbers stand for hits; [ ] = dose if it differs, or a comment. Calls follow the shape of the dose curve; as a rule, active = well fitted curve in the direction sought with a large enough effect; inconclusive = small, poorly fitted or top-dose-only effect, or another doubt; inactive = no such curve, though single readings can be large; an effect the other way counts as inactive or inconclusive.

Screening CC(=O)N(C)c1ccc(N2CCOCC2)c2c1C(=O)c1ccccc1C2=O returned JMJD2A Tudor inh inactive, HP1b binding inh inconclusive and GLS inh inactive.
For Clc1ccccc1-c1ncc2ccccn12 the results were JMJD2A Tudor inh 18µM, HP1b binding inh inconclusive, L3MBTL1 inh inactive, GLS inh inactive, BAZ2B block 56µM and G9a inh inconclusive.
For COc1cccc2[nH]c(C(=O)NN)c(N)c12 the results were JMJD2A Tudor inh inconclusive, HP1b binding inh inactive, L3MBTL1 inh inactive, GLS inh inactive, BAZ2B block inconclusive and G9a inh 50µM.
`Cc1cc(Br)ccc1SCC(=O)OCC(=O)NC(C)c1ccccc1` (stereo not given) gave JMJD2A Tudor inh inactive, HP1b binding inh inactive, L3MBTL1 inh inactive, GLS inh inactive, BAZ2B block inactive and G9a inh 40µM.
For O=C(/C=C/C(=O)N1CCc2ccccc2C1)N1CCc2ccccc2C1 the results were JMJD2A Tudor inh inactive, HP1b binding inh inactive, GLS inh inactive, BAZ2B block inactive and G9a inh inactive.
`c1nc(NCC2CCCO2)c2ccc(-c3ccc4c(c3)OCO4)cc2n1` (stereo not given) gave JMJD2A Tudor inh 79µM.
For CCCC/C=C/[C@@H](c1ccccc1)C1COC(=O)CC1O (stereo not given in full) the results were JMJD2A Tudor inh inactive and HP1b binding inh inactive.
`COc1ccc(N2C(=O)CC(N3CCN(Cc4ccc5c(c4)OCO5)CC3)C2=O)cc1` (stereo not given) gave JMJD2A Tudor inh inactive, HP1b binding inh inactive, L3MBTL1 inh inactive, GLS inh inactive, BAZ2B block inactive and G9a inh 40µM.
`O=C(Nc1ccc(Cl)cc1)Nc1ccccn1` gave JMJD2A Tudor inh inactive, HP1b binding inh inactive, L3MBTL1 inh inactive, GLS inh inactive, BAZ2B block inactive and G9a inh inactive.
Screening Cc1ccc(C)n1-c1nnc(N2CCCC(C(=O)NCc3ccc(F)cc3)C2)s1 (stereo not given) returned JMJD2A Tudor inh inactive, HP1b binding inh inactive, GLS inh inactive, BAZ2B block inactive and G9a inh inactive.
For O=C(CCC1N=C2c3ccccc3N=C(SCC(=O)NCc3ccco3)N2C1=O)NCc1ccco1 (stereo not given) the results were JMJD2A Tudor inh inconclusive, HP1b binding inh inactive, GLS inh inactive, BAZ2B block 50µM and G9a inh inactive.
O=C(O)c1ccc(N2C(=O)CC(SC(=Nc3ccccc3)Nc3ccccc3)C2=O)cc1 (stereo not given) was read as JMJD2A Tudor inh inactive, HP1b binding inh inactive, L3MBTL1 inh inactive, GLS inh inactive, BAZ2B block inactive and G9a inh inactive.
`COc1ccc(-c2ccc(N(C)C)cc2)cc1[C@H]1[C@H]2C=CC[C@@H](C)[C@@H]2C(=O)N1Cc1ccccc1` gave JMJD2A Tudor inh 5.6µM, HP1b binding inh inconclusive, GLS inh inactive, BAZ2B block inconclusive and G9a inh inconclusive.
O=C1c2ccccc2-c2onc3c(Br)cc(NC4CCCCC4)c1c23 was read as JMJD2A Tudor inh inactive, HP1b binding inh inactive, GLS inh inactive, BAZ2B block inactive and G9a inh inactive.
For CCCNC(=O)c1ccc(N2CCC3(CC2)CC(c2cccc(Br)c2)=NO3)c([N+](=O)[O-])c1 the results were JMJD2A Tudor inh inactive, HP1b binding inh inactive, L3MBTL1 inh inactive, GLS inh inactive, BAZ2B block inconclusive and G9a inh 79µM.
COc1ccccc1N1CCN(Cc2cc(=O)oc3cc(C)ccc23)CC1 was read as GLS inh inactive.
For COc1ccc2c(c1)CCCC2NS(=O)(=O)OCC(Cl)(Cl)Cl (stereo not given) the results were JMJD2A Tudor inh inactive, HP1b binding inh inactive, L3MBTL1 inh inactive, GLS inh inactive and BAZ2B block inactive.
